Source: the supplement of paper PMC9492666

These compounds were tested on MDA-MB-231 (assay: relative cell viability, compound + erastin, vs DMSO (fraction of DMSO control); higher = less growth inhibition). Details: 72 h.
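Note: viability read by CCK-8 kit in 96-well plates, part of a combination screen pairing lipid-metabolism-targeting compounds with erastin.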

SMILES | relative cell viability
O=C(c1ccc(NS(=O)(=O)c2cccc3cccnc23)cc1)N1CCN(CC2CC2)CC1 [Mitapivat] + CCOc1ccccc1-n1c(C(C)N2CCN(C(=O)COc3ccc(Cl)cc3)CC2)nc2ccccc2c1=O [erastin] | 0.638
N=C(N)NCCC(=O)O [3-Guanidinopropionic Acid] + CCOc1ccccc1-n1c(C(C)N2CCN(C(=O)COc3ccc(Cl)cc3)CC2)nc2ccccc2c1=O [erastin] | 0.852
O=C1/C(=C/c2cccs2)CC/C1=C\c1cccs1 + CCOc1ccccc1-n1c(C(C)N2CCN(C(=O)COc3ccc(Cl)cc3)CC2)nc2ccccc2c1=O [erastin] | 0.658
C=C(C)[C@@H]1CC[C@]2(CO)CC[C@]3(C)[C@H](CC[C@@H]4[C@@]5(C)CC[C@H](O)C(C)(C)[C@@H]5CC[C@]43C)[C@@H]12 [Betulin] + CCOc1ccccc1-n1c(C(C)N2CCN(C(=O)COc3ccc(Cl)cc3)CC2)nc2ccccc2c1=O [erastin] | 0.32
C[C@H](CCOc1cccc(CC(=O)O)c1)N(Cc1cccc(C(F)(F)F)c1Cl)CC(c1ccccc1)c1ccccc1 [RGX-104 free Acid] + CCOc1ccccc1-n1c(C(C)N2CCN(C(=O)COc3ccc(Cl)cc3)CC2)nc2ccccc2c1=O [erastin] | 0.488
CNC(=O)c1cccc(NC(=O)N2CCC(Oc3ccccc3Cl)CC2)c1 + CCOc1ccccc1-n1c(C(C)N2CCN(C(=O)COc3ccc(Cl)cc3)CC2)nc2ccccc2c1=O [erastin] | 0.523
c1cc(-c2cnn3cc(-c4ccc(OCCN5CCCCC5)cc4)cnc23)ccn1 [Dorsomorphin] + CCOc1ccccc1-n1c(C(C)N2CCN(C(=O)COc3ccc(Cl)cc3)CC2)nc2ccccc2c1=O [erastin] | 0.405
